{
  "source": "the supplement of paper PMC9135407",
  "test_system": "primary human hepatic stellate cells (donor 1)",
  "experiment": "scaled lipid accumulation score (0 = DMSO-like, 1 = nortriptyline-like); higher = stronger HSC inactivation (lipid re-accumulation), active = hit call of the paper",
  "conditions": "48 h",
  "key": {"[1]": {"conditions": "library stock concentration: 80 uM"}, "[2]": {"conditions": "library stock concentration: 400 uM"}, "[3]": {"conditions": "library stock concentration: 2 mM"}, "[4]": {"conditions": "library stock concentration: 3.33 mM"}, "[5]": {"conditions": "library stock concentration: 10 mM"}, "[6]": {"conditions": "library stock concentration: 1 mM"}, "[7]": {"conditions": "library stock concentration: 4.7 mM"}},
  "note": "Several values for one entry are separate records, joined by “and”; a condition that tells them apart may be missing. Equal entries are not always repeated. Structures can show the parent of a compound that is named as a salt. Screen size: about 5,800 compounds; about 620 (11%) showed activity. Shown is part of a subset that was picked to be rich in actives. Unmarked numbers belong to inactive results.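 Rule for the calls: active = score above a cut-off or among the top three wells of a plate; in these data no inactive exceeds 0.85.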",
  "data": [
    {"smiles": "COc1cc2nc(N3CCCN(C)CC3)nc(NC3CCN(Cc4ccccc4)CC3)c2cc1OC", "values": [
      {"measurement": "scaled lipid accumulation score", "setting": "[1]", "result": "≤ 0"},
      {"measurement": "scaled lipid accumulation score", "setting": "[2]", "result": "≤ 0"},
      {"measurement": "scaled lipid accumulation score", "setting": "[3]", "result": 0.569},
      {"measurement": "scaled lipid accumulation score", "setting": "[4]", "result": 0.42},
      {"measurement": "scaled lipid accumulation score", "setting": "[5]", "result": "0.096 and 0.353 and 0.204"}
    ]},
    {"smiles": "COc1cc2c(NC3CCN(C(C)C)CC3)nc(C3CCCCC3)nc2cc1OCCCN1CCCC1", "values": [
      {"measurement": "scaled lipid accumulation score", "setting": "[1]", "result": "≤ 0"},
      {"measurement": "scaled lipid accumulation score", "setting": "[2]", "result": "≤ 0"},
      {"measurement": "scaled lipid accumulation score", "setting": "[3]", "result": 0.354},
      {"measurement": "scaled lipid accumulation score", "setting": "[5]", "result": 0.14}
    ]},
    {"smiles": "Nc1nccc(-c2c(-c3ccc(F)cc3)ncn2C2CCNCC2)n1", "values": [
      {"measurement": "scaled lipid accumulation score", "setting": "[4]", "result": "≤ 0"}
    ]},
    {"smiles": "O=S1(=O)c2cccc3cccc(c23)N1CCCN1CCN(c2ccc(F)cc2)CC1", "note": "[Fananserin]", "values": [
      {"measurement": "scaled lipid accumulation score", "setting": "[5]", "result": 0.048}
    ]},
    {"smiles": "CS(=O)(=O)O.N=C(N)SCCc1ccc(OCc2ccc([N+](=O)[O-])cc2)cc1", "note": "[KB-R7943 mesylate]", "values": [
      {"measurement": "scaled lipid accumulation score", "setting": "[5]", "result": "0.99 (active)"}
    ]},
    {"smiles": "N=C(N)SCCc1ccc(CCSC(=N)N)cc1", "note": "[1,4-PBIT (dihydrobromide)]", "values": [
      {"measurement": "scaled lipid accumulation score", "setting": "[6]", "result": 0.049}
    ]},
    {"smiles": "N=C(N)SCCc1cccc(CCSC(=N)N)c1", "note": "[1,3-PBIT (dihydrobromide)]", "values": [
      {"measurement": "scaled lipid accumulation score", "setting": "[6]", "result": "≤ 0"}
    ]},
    {"smiles": "C=CCNC(N)=S", "values": [
      {"measurement": "scaled lipid accumulation score", "setting": "[5]", "result": "≤ 0"}
    ]},
    {"smiles": "C=CCNC(N)=S", "note": "[Allylthiourea]", "values": [
      {"measurement": "scaled lipid accumulation score", "setting": "[4]", "result": "≤ 0"},
      {"measurement": "scaled lipid accumulation score", "setting": "[5]", "result": "≤ -0.001"}
    ]},
    {"smiles": "CCCCCCCCCCCCCCNC(=O)C1CCCCC1", "note": "[N-Cyclohexanecarbonyltetradecylamine]", "values": [
      {"measurement": "scaled lipid accumulation score", "setting": "[6]", "result": 0.008}
    ]},
    {"smiles": "CC(C)c1noc(N2CCC(COc3ccc(-c4ccc(S(C)(=O)=O)cc4)nc3)CC2)n1", "values": [
      {"measurement": "scaled lipid accumulation score", "setting": "[4]", "result": 0.019},
      {"measurement": "scaled lipid accumulation score", "setting": "[5]", "result": 0.16}
    ]},
    {"smiles": "Oc1cc(O)c(Cl)cn1", "note": "[Gimeracil]", "values": [
      {"measurement": "scaled lipid accumulation score", "setting": "[4]", "result": 0.014},
      {"measurement": "scaled lipid accumulation score", "setting": "[5]", "result": 0.04}
    ]},
    {"smiles": "CCCSc1ccc2[nH]c(NC(=O)OC)nc2c1", "note": "[Albendazole]", "values": [
      {"measurement": "scaled lipid accumulation score", "result": 0.176},
      {"measurement": "scaled lipid accumulation score", "setting": "[4]", "result": "≤ 0"},
      {"measurement": "scaled lipid accumulation score", "setting": "library stock concentration: 7.5 mM", "result": "0.449 and ≤ 0"},
      {"measurement": "scaled lipid accumulation score", "setting": "[5]", "result": "≤ -0.027 and 0.562"}
    ]},
    {"smiles": "COC(=O)Nc1nc2ccc(SC(C)C)cc2[nH]1", "note": "[Methiazole]", "values": [
      {"measurement": "scaled lipid accumulation score", "result": "≤ 0"}
    ]},
    {"smiles": "CCCSc1ccc2nc(NC(=O)OC)[nH]c2c1", "note": "[Albendazole]", "values": [
      {"measurement": "scaled lipid accumulation score", "setting": "[5]", "result": "0.892 (active)"}
    ]},
    {"smiles": "O=P(O)(O)O[C@H]1[C@H](O)[C@@H](O)[C@H](OP(=O)(O)O)[C@@H](OP(=O)(O)O)[C@H]1O", "note": "[D-myo-Inositol-1,3,4-triphosphate (sodium salt)]", "values": [
      {"measurement": "scaled lipid accumulation score", "setting": "[6]", "result": "≤ 0"}
    ]},
    {"smiles": "CNCCCC1c2ccccc2C=Cc2ccccc21.Cl", "note": "[Protriptyline hydrochloride]", "values": [
      {"measurement": "scaled lipid accumulation score", "result": "1.24 (active)"},
      {"measurement": "scaled lipid accumulation score", "setting": "[5]", "result": "0.911 (active)"}
    ]},
    {"smiles": "CNCCCC1c2ccccc2C=Cc2ccccc21", "note": "[Protryptyline hydrochloride]", "values": [
      {"measurement": "scaled lipid accumulation score", "setting": "library stock concentration: 6.7 mM", "result": 0.698}
    ]},
    {"smiles": "Nc1nc(OCC2CCCCC2)c2[nH]cnc2n1", "values": [
      {"measurement": "scaled lipid accumulation score", "setting": "[5]", "result": "≤ -0.055"}
    ]},
    {"smiles": "S=P(N1CC1)(N1CC1)N1CC1", "note": "[Thiotepa]", "values": [
      {"measurement": "scaled lipid accumulation score", "setting": "[5]", "result": "≤ -0.027"},
      {"measurement": "scaled lipid accumulation score", "setting": "library stock concentration: 10.6 mM", "result": "≤ 0"}
    ]},
    {"smiles": "CCCCCCCCCCCCCCCCOCC(CO)OC(C)=O", "note": "(stereo not given) [1-Hexadecyl-2-O-acetyl-glycerol]", "values": [
      {"measurement": "scaled lipid accumulation score", "setting": "[6]", "result": 0.035}
    ]},
    {"smiles": "CC(C)N1Cc2cc(S(C)(=O)=O)ccc2N(CCN2CC=C(c3c[nH]c4cc(F)ccc34)CC2)S1(=O)=O", "values": [
      {"measurement": "scaled lipid accumulation score", "setting": "[5]", "result": 0.137}
    ]},
    {"smiles": "C[C@@]1(C(=O)Nc2ccc(F)nc2)CCCN1c1nc(Nc2cc(C3CC3)n[nH]2)c2cccn2n1", "values": [
      {"measurement": "scaled lipid accumulation score", "setting": "[4]", "result": "≤ 0"},
      {"measurement": "scaled lipid accumulation score", "setting": "[5]", "result": 0.177}
    ]},
    {"smiles": "CN1CCC(=C2c3ccccc3CC(=O)c3sccc32)CC1", "note": "[Ketotifen fumarate]", "values": [
      {"measurement": "scaled lipid accumulation score", "result": 0.627},
      {"measurement": "scaled lipid accumulation score", "setting": "[7]", "result": 0.276},
      {"measurement": "scaled lipid accumulation score", "setting": "[5]", "result": "0.172 and 0.737"}
    ]},
    {"smiles": "CN1CCC(=C2c3ccccc3CC(=O)c3sccc32)CC1", "note": "[Ketotifen Fumarate]", "values": [
      {"measurement": "scaled lipid accumulation score", "setting": "[4]", "result": "≤ 0"},
      {"measurement": "scaled lipid accumulation score", "setting": "[5]", "result": 0.576}
    ]},
    {"smiles": "CN1CCC(=C2c3ccccc3CCc3sccc32)CC1.O=C(O)CC(O)C(=O)O", "note": "[Pizotifen Malate]", "values": [
      {"measurement": "scaled lipid accumulation score", "setting": "[5]", "result": "1.32 (active)"}
    ]},
    {"smiles": "CN1CCC(=C2c3ccccc3CC(=O)c3sccc32)CC1", "values": [
      {"measurement": "scaled lipid accumulation score", "setting": "[5]", "result": 0.593}
    ]},
    {"smiles": "NC(=O)N1c2ccccc2CC(=O)c2ccccc21", "note": "[Oxcarbazepine]", "values": [
      {"measurement": "scaled lipid accumulation score", "setting": "[4]", "result": "≤ 0"},
      {"measurement": "scaled lipid accumulation score", "setting": "library stock concentration: 7.9 mM", "result": "≤ 0"},
      {"measurement": "scaled lipid accumulation score", "setting": "[5]", "result": "≤ 0 and ≤ -0.027"}
    ]},
    {"smiles": "CN1CCC(=C2c3ccccc3CCc3sccc32)CC1.O=C(O)/C=C\\C(=O)O", "note": "[Pizotyline]", "values": [
      {"measurement": "scaled lipid accumulation score", "setting": "[5]", "result": "1.2 (active)"}
    ]},
    {"smiles": "CN1CCC(=C2c3ccccc3CC(=O)c3sccc32)CC1.O=C(O)/C=C/C(=O)O", "note": "[Ketotifen fumarate]", "values": [
      {"measurement": "scaled lipid accumulation score", "setting": "[5]", "result": "0.913 (active)"}
    ]},
    {"smiles": "CN1CCC(=C2c3ccccc3CCc3sccc32)CC1", "note": "[Pizotifen Malate]", "values": [
      {"measurement": "scaled lipid accumulation score", "setting": "[4]", "result": 0.473}
    ]},
    {"smiles": "CN1CCC(=C2c3ccccc3CCc3sccc32)CC1", "note": "[Pizotifen malate]", "values": [
      {"measurement": "scaled lipid accumulation score", "result": 0.782}
    ]},
    {"smiles": "NC(=O)N1c2ccccc2CC(=O)c2ccccc21", "note": "[Trileptal]", "values": [
      {"measurement": "scaled lipid accumulation score", "setting": "[5]", "result": "≤ 0"}
    ]},
    {"smiles": "CN1CCC(=C2c3ccccc3CCc3sccc32)CC1", "note": "[Pizotyline malate]", "values": [
      {"measurement": "scaled lipid accumulation score", "setting": "[7]", "result": 0.792}
    ]}
  ]
}
